Data as given in PubChem BioAssay (NCATS).
Results filed as inconclusive are left out. Where a call stands in place of a potency, no number is given. Active and inactive are the calls of the source. Unless noted, calls come from the whole dose curve.

Legend:
[1] = qHTS for Inhibitors of the Functional Ribonucleoprotein Complex (vRNP) of Lassa (LASV) Arenavirus: LASV Primary Screen - GLuc reporter signal (AID 1347082; calls by dose curve; tested in HEK293 reporter line; note: nearly all actives have a fitted effect of over 60% in size; note: potency is the fitted concentration of half-maximal effect)
[2] = qHTS for Inhibitors of the Functional Ribonucleoprotein Complex (vRNP) of Lassa (LASV) Arenavirus: Viability assay - alamar blue signal for LASV Primary Screen (AID 1347083; calls by dose curve; tested in HEK293 reporter line; note: nearly all actives have a fitted effect of over 80% in size; note: potency is the fitted concentration of half-maximal effect)
[3] = qHTS for Inhibitors of the Functional Ribonucleoprotein Complex (vRNP) of Lymphocytic Choriomeningitis Arenaviruses (LCMV): Viability assay - alamar blue signal for LCMV Primary Screen (AID 1347085; calls by dose curve; tested in HEK293 reporter line; note: nearly all actives have a fitted effect of over 80% in size; note: potency is the fitted concentration of half-maximal effect)
[4] = target: Nucleoprotein (Lymphocytic choriomeningitis virus (strain Armstrong)) (UniProt P09992); assay: qHTS for Inhibitors of the Functional Ribonucleoprotein Complex (vRNP) of Lymphocytic Choriomeningitis Arenaviruses (LCMV): LCMV Primary Screen - GLuc reporter signal (AID 1347086); note: nearly all actives have a fitted effect of over 70% in size; note: potency is the fitted concentration of half-maximal effect
[5] = Cytotoxicity counterscreen for inhibitors of SARS-CoV-2 cell entry (AID 1645845); note: nearly all actives have a fitted effect of over 50% in size
Method in brief: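 48 h compound treatment (after 1 h preincubation), HEK293-ACE2 cells, 37 C/5% CO2; ATP luminescence endpoint; normalized to cell wells and media blanks.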

[6] = Primary qHTS to identify inhibitors of SARS-CoV-2 cell entry (AID 1645846); conditions: activity change, negative = inhibition: at 57.1 µM (top of the series) unless noted; note: nearly all actives have a fitted effect of over 45% in size
Method in brief: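 Entry measured by luciferase signal 48 h after adding SARS-CoV-2-S pseudotyped MLV particles to HEK293-ACE2 cells preincubated 1 h with compounds. Normalisation: bald particles and spike particles.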

Sequence of Nucleoprotein (Lymphocytic choriomeningitis virus (strain Armstrong)) (P09992 whole entry, looked up): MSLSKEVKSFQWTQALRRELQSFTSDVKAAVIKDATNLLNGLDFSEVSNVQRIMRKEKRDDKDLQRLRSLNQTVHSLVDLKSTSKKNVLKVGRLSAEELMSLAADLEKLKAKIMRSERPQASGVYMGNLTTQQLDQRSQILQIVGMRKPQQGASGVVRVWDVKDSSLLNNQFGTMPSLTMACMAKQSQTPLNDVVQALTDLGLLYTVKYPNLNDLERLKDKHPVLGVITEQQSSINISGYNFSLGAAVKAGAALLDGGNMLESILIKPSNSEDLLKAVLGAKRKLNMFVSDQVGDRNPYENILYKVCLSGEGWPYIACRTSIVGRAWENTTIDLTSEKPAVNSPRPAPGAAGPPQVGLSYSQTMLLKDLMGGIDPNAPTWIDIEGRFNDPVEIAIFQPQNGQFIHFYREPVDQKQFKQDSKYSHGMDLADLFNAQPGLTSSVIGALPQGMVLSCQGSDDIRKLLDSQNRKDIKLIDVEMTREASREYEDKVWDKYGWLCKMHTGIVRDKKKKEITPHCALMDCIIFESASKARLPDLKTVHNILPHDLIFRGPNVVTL

Structure (SMILES)	Potency [1]	Potency [2]	Potency [3]	Potency [4]	Potency [5]	activity change, negative = inhibition [6] [%]	Potency [6]
COc1cccc2c(NCc3ccccc3)nc(-n3c(N)nc4ccccc43)nc12	inactive	inactive	inactive	inactive	inactive		
COc1ccc(S(=O)(=O)Nc2cc(-c3c(O)ccc4ccccc34)c(O)c3ccccc23)cc1	inactive	inactive	inactive	inactive	inactive		
NC(=O)[C@@H](CCC(F)(F)F)N(Cc1ccc(-c2ncon2)cc1F)S(=O)(=O)c1ccc(Cl)cc1	inactive	inactive	inactive	inactive	inactive		
CC(C)[C@H](O)C(=O)N[C@@H](C)C(=O)N[C@@H]1C(=O)N(C)CCc2ccccc21	inactive	inactive	inactive	inactive	inactive	4.11	
C[C@H]1COC2=C1C(=O)C(=O)c1c2ccc2c1CCCC2(C)C	inactive	inactive	inactive	inactive	inactive		
O=C(O)Cc1cccc(OCCCN(Cc2cccc(C(F)(F)F)c2Cl)CC(c2ccccc2)c2ccccc2)c1	inactive	inactive	inactive	inactive	inactive		
O=c1ccn([C@@H]2O[C@H](CO)[C@H](O)[C@@H]2F)c(=O)[nH]1	4.85 µM (active)	6.11 µM (active)	4320 nM (active)	3.06 µM (active)	inactive	-22.4	
O=c1ncn2nc(Sc3ccc(F)cc3F)ccc2c1-c1c(Cl)cccc1Cl	inactive	inactive	inactive	inactive	inactive		
CCn1cc(-c2ccnc3[nH]c(-c4cccc(CN(C)C)c4)cc23)c(-c2ccc(NC(=O)N(C)C)cc2)n1	13.7 µM (active)	4.85 µM (active)	2430 nM (active)	3.43 µM (active)	inactive		
CC(C)c1cc(C(C)C)c(CC(=O)NS(=O)(=O)Oc2c(C(C)C)cccc2C(C)C)c(C(C)C)c1	inactive	inactive	inactive	inactive	inactive		
Cc1cnc(C(=O)O)c[n+]1[O-]	inactive	inactive	inactive	inactive	inactive	-9.41	
CC[C@@H]([C@H](C)O)n1ncn(-c2ccc(N3CCN(c4ccc(OCC5CO[C@@](Cn6cncn6)(c6ccc(F)cc6F)C5)cc4)CC3)cc2)c1=O (stereo partly drawn)	inactive	inactive	inactive	inactive	inactive		
C[C@@H]1CC[C@@]2(OC1)OC1CC3C4CC=C5CC(O)CCC5(C)C4CCC3(C)C1[C@@H]2C (stereo partly drawn)	inactive	inactive	inactive	inactive	inactive		
COc1cc2nccc(Oc3ccc(NC(=O)Nc4ccc(F)cc4F)c(F)c3)c2cc1OC	inactive	inactive	inactive	inactive	inactive		
CC(C)Nc1cc(C(F)(F)F)cc2nc(NC(=O)c3cccnc3)nn12	inactive	inactive	inactive	inactive	inactive	-4.48	
CCCCC(F)(F)[C@@]1(O)CC[C@H]2[C@H](CC(=O)[C@@H]2CCCCCCC(=O)O)O1	inactive	inactive	inactive	inactive	inactive		
C[C@H](NC(=O)[C@@H](O)c1cc(F)cc(F)c1)C(=O)N[C@@H]1C(=O)N(C)c2ccccc2-c2ccccc21	inactive	inactive	inactive	inactive	inactive		
Cn1cc(-c2ccc3ncc(Cc4ccc5ncccc5c4)n3n2)cn1	inactive	inactive	inactive	inactive	inactive		inactive
Cn1c(=O)c(-c2c(Cl)cccc2Cl)cc2cnc(Nc3cccc(C(=O)O)c3)nc21	inactive	inactive	inactive	inactive	inactive		inactive
COC(=O)C1C2CC3c4[nH]c5cc(OC)ccc5c4CCN3CC2CC(OC(=O)c2cc(OC)c(OC)c(OC)c2)C1OC (stereo not drawn)	inactive	inactive	inactive	inactive	inactive		
O=C(O)c1cc(O)c2c(c1)C(=O)c1cccc(O)c1C2=O	inactive	inactive	inactive	inactive	inactive		
COc1ccc(C(=O)CC2(O)C(=O)Nc3c(Cl)ccc(Cl)c32)cc1 (stereo not drawn)	24.3 µM (active)	1.53 µM (active)	432 nM (active)	2.73 µM (active)	inactive		
C[C@H](NC(=O)C(=O)Nc1ccccc1C(C)(C)C)C(=O)N[C@@H](CC(=O)O)C(=O)COc1c(F)c(F)cc(F)c1F	inactive	inactive	inactive	inactive	inactive	-42.2	
CNc1nc(Nc2ccc(C(=O)N3CCOCC3)cc2OC)ncc1Cl	inactive	24.3 µM (active)	inactive	inactive	inactive		inactive
C[C@]12CCC3c4ccc(O)cc4CCC3C1CCC2=O (stereo partly drawn)	inactive	inactive	inactive	inactive	inactive		inactive
O=c1oc2cc(O)ccc2s1	inactive	inactive	inactive	inactive	inactive	-12.6	
Cc1cc(N2CCOCC2)cc2[nH]c(-c3c(NC[C@@H](O)c4cccc(Cl)c4)cc[nH]c3=O)nc12	3.85 µM (active)	0.769 µM (active)	863 nM (active)	1.53 µM (active)	inactive	-9.29	
CC(=O)SCC(Cc1ccccc1)C(=O)NCC(=O)OCc1ccccc1 (stereo not drawn)	1.09 µM (active)	0.432 µM (active)	172 nM (active)	0.273 µM (active)	inactive	-34.7	
c1cc(-c2sc(-c3ccncc3)c(-c3ccncc3)c2-c2ccncc2)ccn1	inactive	inactive	inactive	inactive	inactive		inactive
